Compound activity (PubChem)
AmpC inh detg: qHTS Inhibitors of AmpC Beta-Lactamase (assay with detergent). P00811. AmpC hydrolysis of nitrocefin, absorbance 480 nm, 0.01% Triton. Potency, µM (highest dose often 114 µM), without a hit: at the top dose activity change, negative = inhibition, actives largely listed as inhibitors. actives 0.041% (n = 370,000). AID 485294, 2010;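 also: 0% = no-compound wells and -100% = no-enzyme wells; nearly all actives have a fitted effect of over 25% in size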
Target sequence (P00811 whole entry, looked up): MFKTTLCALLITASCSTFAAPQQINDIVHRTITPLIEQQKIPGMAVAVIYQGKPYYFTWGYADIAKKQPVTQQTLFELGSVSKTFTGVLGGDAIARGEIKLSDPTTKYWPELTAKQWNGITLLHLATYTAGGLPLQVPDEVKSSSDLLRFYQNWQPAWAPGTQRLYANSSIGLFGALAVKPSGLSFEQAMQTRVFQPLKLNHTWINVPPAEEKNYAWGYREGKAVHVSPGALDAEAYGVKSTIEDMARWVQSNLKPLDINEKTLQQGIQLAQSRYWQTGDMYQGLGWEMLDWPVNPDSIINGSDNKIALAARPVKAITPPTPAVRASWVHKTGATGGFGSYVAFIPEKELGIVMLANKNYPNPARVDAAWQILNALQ
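AmpC (5.3 nM in the dispensed reagent) in 20 mM phosphate pH 7.0 with 0.01% (detergent screen) or 0.0001% Triton X-100 was preincubated with compounds for 15 min at room temperature. Nitrocefin was then added from an 800 uM solution, and hydrolysis was followed at 480 nm.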
Sm TGR inh: qHTS Assay for the Inhibitors of Schistosoma Mansoni Peroxiredoxins; Schistosoma mansoni thioredoxin glutathione reductase (TGR), Q962Y6; Potency, µM (top dose mostly 114 µM), inactives show at the highest dose activity change, negative = inhibition, usual class: inhibitors; purified TGR, DTNB reduction, TNB absorbance 405 nm; actives 3% (n = 360,000); also: nearly all actives have a fitted effect of over 60% in size
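First, TGR (20 nM dispensed) and NADPH were mixed with compound. Second, a 15 min room-temperature incubation followed. Third, further NADPH and then DTNB were added to start the reaction. Finally, TNB absorbance was monitored kinetically.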
AmpC inh no detg: qHTS Inhibitors of AmpC Beta-Lactamase (assay without detergent). actives 0.52% (n = 330,000). AID 485341, 2010. Potency, µM (series often up to 57.1 µM), without a hit: top-dose activity change, negative = inhibition, hits mostly inhibitors. P00811. AmpC nitrocefin hydrolysis, absorbance 480 nm, 0.0001% Triton;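 also: plate controls were no compound for no effect and no enzyme for full effect; nearly all actives have a fitted effect of over 20% in size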
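AmpC (5.3 nM in the dispensed reagent) in 20 mM phosphate pH 7.0 with 0.01% (detergent screen) or 0.0001% Triton X-100 was preincubated with compounds for 15 min at room temperature. Nitrocefin was then added from an 800 uM solution, and hydrolysis was followed at 480 nm.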
* hit, by the source's call; u = inconclusive; x = no result given; [ ] = dose if it differs, or a comment. This is a sample that favours compounds with a hit; in the whole collection about 3.3% have one here. Calls follow the shape of the dose curve; as a rule, active = well fitted curve in the direction sought with a large enough effect; inconclusive = small, poorly fitted or top-dose-only effect, or another doubt; inactive = no such curve, though single readings can be large; an effect the other way counts as inactive or inconclusive. Unless noted, % is scaled to controls: 0 for no effect and ±100 for the full control effect; potency is read from the fitted curve at half-maximal effect.

SMILES | AmpC inh detg | Sm TGR inh | AmpC inh no detg
Cc1ccc(O)c(NC(=O)CCSc2nc(-c3ccco3)cc(C(F)(F)F)n2)c1 | -0.4% | 0.6% | x
CCOc1ccc(N(CC)S(=O)(=O)N2CCCC(C(=O)NCc3ccccc3OCC)C2)cc1 (configuration not stated) | 13.3% | 8.2% | x
CC(/C=N/n1c(-c2ccncc2)n[nH]c1=S)=C\c1ccco1 | -2.0% | 31.6µM* | -26.9%
O=c1c2ccccc2ncn1-c1ccc(Br)cc1[N+](=O)[O-] | u | 2.4% | 1.5%
CSC1=NC(C)(C)C=C(/C=C/c2ccc(Cl)cc2Cl)N1 | u | 20µM* | -16.0%
CCOc1ccccc1-n1c(=S)sc2c(=O)n(-c3ccc(C)cc3)c(=S)[nH]c21 | -1.9% | 2.7% | -25.5%
COc1cc([N+](=O)[O-])ccc1-c1ccc(C(=O)Nc2ccc(NC(C)=O)cc2)o1 | -5.7% | 20µM* | -16.5%
Cc1cccc(N2C(=O)CC(Sc3nc(-c4ccccc4)c4cc(Cl)ccc4n3)C2=O)c1 (configuration not stated) | -10.7% | 3.5% | -34.0%
CCc1ccccc1NC(=O)Cn1nc2c3cc(F)ccc3n(Cc3cccc(C)c3)cc-2c1=O | -0.8% | 7.7% | x
CCOCN(C(=O)Cn1cnc2cc(C)c(C)cc21)c1c(C)cccc1CC | -2.6% | 2.8% | x
COc1ccccc1OCc1cc(C(=O)N2CCN(C)C(c3ccccc3)C2)no1 (configuration not stated) | -9.8% | -0.4% | 156.8%
COc1ccc(-c2cc(C(F)(F)F)n3nc(C(=O)NCc4ccco4)cc3n2)cc1 | -17.5% | u | 110.8%
COc1ccc(C(=O)/C=C/Nc2ccc([N+](=O)[O-])cc2C)cc1OC | 3.5% | 1.7% | 2µM*
Cc1cccc(C(=O)NCC(c2ccco2)S(=O)(=O)c2cccs2)c1 (configuration not stated) | -0.9% | 7.08µM* | x
COc1cccc(NC(=O)CN(C)C(=O)c2cc(-c3cccc(Br)c3)nc3ccccc23)c1 | -16.5% | -5.4% | -6.8%
CCOC(=O)CSC(=S)NC(=O)c1ccc(OC)cc1 | -13.7% | 8.91µM* | -13.5%
O=C(/C=C/c1ccc(O)cc1)c1ccccc1 | 1.8% | -18.9% | -32.0%
CCc1cccc(-n2nnc(-c3nc(-c4ccc5c(c4)OCO5)no3)c2C)c1 | 5.2% | 8.5% | x
Cc1ccc(C(=O)Nc2nc(C)c(C(=O)N(C)C)s2)o1 | u | -0.9% | -20.4%
CCc1ccc2[nH]c(=O)c(CN(Cc3ccccc3)Cc3nnnn3Cc3ccco3)cc2c1 | 3.8% | u | -3.5%
Cc1c(/C=N/NC(=O)CNc2ccccc2)c2ccccn2c1C(=O)c1ccc(Cl)cc1 | 0.2% | -7.1% | 2.51µM*
c1coc(-c2nc3n(n2)C2(CCCCC2)[C@@H]2CCCC[C@@H]2N3)c1 | 6.5% | u | x
Cc1ccc(/C=C/C(=O)OCC(=O)NCc2cccs2)o1 | x | x | -13.7%
CC(C)NC(=O)COC(=O)/C=C/c1ccco1 | 2.3% | 50.1µM* | -27.3%
Cc1ccc(CNC(=O)c2nn(C)c(C)c2[N+](=O)[O-])cc1 | -9.3% | 4.7% | -8.6%
SMILES | AmpC inh detg | Sm TGR inh | AmpC inh no detg
Cc1ccc(NC(=O)c2ccccc2)cc1 | 2.9% | -24.6% | -20.0%
Cc1ccc(S(=O)(=O)N2CCn3cccc3C2C)cc1 (configuration not stated) | u | u | 24.8%
COC(=O)c1cccc(NC2CC(=O)N(c3ccc(OC)c(OC)c3)C2=O)c1 (configuration not stated) | -0.5% | 35.5µM* | -4.6%
CCc1ccccc1NC(=O)CSc1nc2ncccc2o1 | 2.8% | 4.0% | x
COc1ccc(/C=C2/C(=O)ON=C2C)cc1Cl | -10.9% | 7.4% | -18.8%
O=C(CSc1nc2ccccc2n1CCc1ccccc1)c1ccc(O)c(O)c1 | 2.0% | -26.5% | 15.8µM*
CCOCCCNC(=O)C(c1ccc(Cl)cc1)N(Cc1ccc2c(c1)OCO2)C(=O)c1ccccc1O (configuration not stated) | 8.3% | -5.6% | x
COc1ccc(Cn2c3nc4ccccc4nc3c3c(=O)n(Cc4ccco4)cnc32)cc1 | -0.1% | 15.8µM* | -0.2%
CNC(=O)c1cc2ccccc2o1 | -0.6% | 2.3% | -11.0%
COc1ccc(Cl)cc1NC(=O)c1cc(C)nc2c1c(C)nn2-c1ccccc1 | -0.8% | -3.6% | x
C=CCN(c1ccccc1)S(=O)(=O)c1cccc(C(=O)Nc2ccncc2)c1 | -11.4% | 0.0% | -26.8%
Cc1c(Cl)cccc1NC(=O)CSc1ccc(-c2ccccn2)nn1 | 1.9% | -8.1% | x
